The text below walks through data of ChEMBL document CHEMBL3988442, “University of Dundee, Small-Polar-MMV Screening Library” (2021).

The structures appear in SMILES notation.

For assay [1], the target named is T1, Aspartate--tRNA(Asp/Asn) ligase (Mycobacterium tuberculosis (strain ATCC 25618 / H37Rv)) (UniProt P9WFW3). Further: in the data most compounds retested in dose-response had high values.
T1 sequence (whole entry): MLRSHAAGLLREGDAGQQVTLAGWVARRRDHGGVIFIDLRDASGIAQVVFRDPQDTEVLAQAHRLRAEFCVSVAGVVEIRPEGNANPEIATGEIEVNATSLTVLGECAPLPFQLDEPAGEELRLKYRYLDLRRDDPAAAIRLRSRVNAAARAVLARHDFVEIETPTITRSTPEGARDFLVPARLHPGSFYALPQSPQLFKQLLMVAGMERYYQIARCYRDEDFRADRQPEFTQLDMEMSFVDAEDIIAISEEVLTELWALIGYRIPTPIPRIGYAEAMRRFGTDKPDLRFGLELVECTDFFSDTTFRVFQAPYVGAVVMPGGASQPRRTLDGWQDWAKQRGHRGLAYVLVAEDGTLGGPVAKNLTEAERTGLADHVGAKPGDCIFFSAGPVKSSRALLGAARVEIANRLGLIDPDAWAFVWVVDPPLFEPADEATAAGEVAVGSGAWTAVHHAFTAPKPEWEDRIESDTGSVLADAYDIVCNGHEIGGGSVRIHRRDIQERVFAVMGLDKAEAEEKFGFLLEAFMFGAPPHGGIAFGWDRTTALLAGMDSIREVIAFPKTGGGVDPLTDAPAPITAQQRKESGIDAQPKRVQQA
The experiment in a line: Assay for Asp RNA synthetase-1 from Mycobacterium tuberculosis. The assay is classed as functional. Further details: scale not given: direction of the effect not stated beside the values. The note with it: 30 µM.

For assay [2], the target named is Shiga toxin 2 (Escherichia coli O157:H7) (UniProt P09385+P09386). As to the kind of experiment: E. coli 0.157:H7 Shiga Toxin SOP - stx2 screening assay. Particulars: 30 µM. More on the design: scale not given: direction of the effect not stated beside the values. The format is functional.

As to `CCS(=O)(=O)N1CCc2c(CN(C)Cc3ccco3)cncc2C1`, the Percent Effect in assay [1] is -0.0582%; in assay [2], -1.96%.

For `O=C(NCC1CCOC1)Nc1ccc(OCC(F)(F)F)nc1` (configuration not stated), the Percent Effect in assay [1] was -1.61%; in assay [2], -28.7%.

Regarding `COCCOc1ccc(NC(=O)N2CCCC2c2ccncc2)cn1` (configuration not stated), the Percent Effect in assay [1] is 0%; in assay [2], 19%.

For `CC(=O)N(Cc1ncc(C(C)C)o1)C1CCN(Cc2ncc[nH]2)C1` (configuration not stated), the Percent Effect in assay [1] stood at 5.3%; in assay [2], 10.9%.

As for `CN(C)CCN1CCC2(CCN(C(=O)c3ccc(F)cc3)CC2)C1=O`, the Percent Effect in assay [1] was 2.84%; in assay [2] it was -5.38%.

Consider `CC(C)c1noc(C(C)N2CCN(CCO)CC2)n1` (configuration not stated), for which the Percent Effect was 13% in assay [1] and 16.1% in assay [2].

For `COc1cccc2cc(CNC(=O)N3CCCC(O)C3)oc12` (configuration not stated), the Percent Effect in assay [1] was -4.17%; in assay [2], -15.3%.

In the case of `CN(c1ccncn1)C1CC2(CCN(C(=O)CCc3cccs3)C2)C1` (configuration not stated), the results for the Percent Effect in assay [1] and in assay [2] were -1.32% and -23.3%, respectively.

As to `Cn1ccnc1CN1CCN(CC(O)c2cccc(F)c2)CC1` (configuration not stated), the Percent Effect amounted to 1.53% in assay [1] and 14% in assay [2].

As for `Cc1csc2nc3n(c(=O)c12)CCN(C(=O)c1ccncc1)CC3`, the Percent Effect is -3.92% in assay [1] and 3.14% in assay [2].

For the compound `CS(=O)(=O)NC[C@]12COC[C@H]1CN(C(=O)C1CCCCC1)C2`, the Percent Effect in assay [1] is 7.93%; in assay [2] it was -3.53%.

Take `COc1ccc(CNC(=O)CNc2cc3c(cc2Cl)OCCCO3)cc1`: the Percent Effect is 2.02% in assay [1] and 0.898% in assay [2].

Take `CN1CCN(CC2CC2)C(=O)c2cnc(N3CCCC3)nc21`: the values for the Percent Effect in assay [1] and in assay [2] were -0.103% and -25.1%, respectively.

On to `CCn1nc(C)c(CCNC(=O)C2CCCN(C(=O)N(C)C)C2)c1C` (configuration not stated), for which the Percent Effect was -4.2% in assay [1] and 14.2% in assay [2].

For the compound `O=C(c1cc(C2CC2)[nH]n1)N1CCCC(n2cncn2)C1` (configuration not stated), the Percent Effect is -3.08% in assay [1] and 12.1% in assay [2].

Turning to `CCc1nccn1C1CCCN(C(=O)Cc2cn3ccccc3n2)C1` (configuration not stated), the Percent Effect in assay [1] was 0.0146%; in assay [2] it was -20.4%.

Consider `CC(Cn1cccn1)NCc1csc(-c2ccccc2F)n1` (configuration not stated), for which the Percent Effect in assay [1] is -4.2%; in assay [2], -6.96%.

For `CCn1c(C)cc(C(=O)N2CCCC(n3nc(C)nc3C)C2)c1C` (configuration not stated), the figures for the Percent Effect in assay [1] and in assay [2] were -4.26% and 16%, respectively.

For the compound `CCNc1cc2c(nn1)CCN(C(=O)c1ccc(NC3CC3)nc1)C2`, the values for the Percent Effect in assay [1] and in assay [2] were -0.723% and 2.8%, respectively.

Consider `COC(=O)CCNC(=O)C1CC(=O)N(C2CCCC2)C1` (configuration not stated), for which the figures for the Percent Effect in assay [1] and in assay [2] were 0.859% and -13.4%, respectively.

With `O=C(c1ccc(-n2ccnc2)nc1)N1CCCC(n2cccn2)C1` (configuration not stated), the figures for the Percent Effect in assay [1] and in assay [2] were -4.43% and 28.7%, respectively.

For the compound `c1ncc(Nc2nccc(C3CCCCN3CC3CCCCC3)n2)cn1` (configuration not stated), the Percent Effect in assay [1] was 0.28%; in assay [2], -0.91%.

Regarding `Cc1cccc(CNC2CCCc3c2cnn3C)c1` (configuration not stated), the Percent Effect in assay [1] is 0.855%; in assay [2] it was -9.23%.

As to `CCS(=O)(=O)N1CCCc2ccc(NC(=O)Cc3ccc(F)cc3)cc21`, the Percent Effect in assay [1] was determined as 3.34%; in assay [2], 7.51%.

`CC(C)(C)c1nnc(CN2CCOC(Cn3cncn3)C2)o1` (configuration not stated): the Percent Effect in assay [1] came out at 0.0111%; in assay [2] it was 8.96%.

For `Cc1nc(C)n(C2CCCN(C(=O)c3sccc3C3CC3)C2)n1` (configuration not stated), the Percent Effect in assay [1] was -3.11%; in assay [2] it was 10.4%.

Regarding `Cc1c(C(=O)NC(C)C(C)C)nnn1-c1cccc2c1CCN(C)C2` (configuration not stated), the Percent Effect in assay [1] is 2.19%; in assay [2], 3.53%.

Consider `O=C(NC1CC(=O)N(Cc2cccc(F)c2)C1)c1ccncc1` (configuration not stated), for which the Percent Effect in assay [1] was 0.413%; in assay [2] it was -9.17%.

As to `O=C(CCc1ccccc1)N1CCC(N2CCNC2=O)CC1`, the Percent Effect in assay [1] came out at 1.87%; in assay [2] it was 26%.

Regarding `O=S(=O)(N(Cc1ccccn1)C1CC1)N1CCCC1c1ccco1` (configuration not stated), the figures for the Percent Effect in assay [1] and in assay [2] were 2.62% and -10.3%, respectively.

Turning to `CCc1c(C)nc2n(c1=O)CC(C(=O)Nc1nc3c(s1)CCCC3)CS2` (configuration not stated), the Percent Effect is 2.32% in assay [1] and -5.2% in assay [2].

On to `COc1ccc(C(=O)N2CCCCC2Cn2cccn2)c(F)c1` (configuration not stated), for which the Percent Effect is 3.52% in assay [1] and -7.04% in assay [2].

`CCOCC(O)CN1CCN(C(=O)CC(C)C)CC1` (configuration not stated): the Percent Effect in assay [1] is -2.19%; in assay [2], 18.6%.

Take `Cc1ccc(N2CCCC(NCc3ccsc3)C2)nn1` (configuration not stated): the Percent Effect in assay [1] came to 4.57%; in assay [2], 10.6%.

As to `O=C1COC2(CCN(C(=O)c3ccco3)CC2)CN1Cc1cccnc1`, the Percent Effect in assay [1] was -2.62%; in assay [2], -14.9%.

As to `CCC(=O)N1CCCC1c1nccnc1Nc1nc(C)cc(C)n1` (configuration not stated), the values for the Percent Effect in assay [1] and in assay [2] were 4.25% and -28.8%, respectively.

For the compound `COCC1c2nnn(CC3CC3)c2CCN1C(=O)c1ccnnc1` (configuration not stated), the Percent Effect is -4.7% in assay [1] and -8.58% in assay [2].

As for `CNS(=O)(=O)c1ccc(C(=O)NCCNc2ncccn2)cc1`, the results for the Percent Effect in assay [1] and in assay [2] were -1.6% and 25.5%, respectively.

For the compound `Cc1nc(C2CCCN(C(=O)c3ccc(OCC4CC4)cc3)C2)no1` (configuration not stated), the Percent Effect is -8.26% in assay [1] and -5.46% in assay [2].

In the case of `CC(C)c1cc(N2CCN(c3ccc(O)cc3)CC2)n2nccc2n1`, the results for the Percent Effect in assay [1] and in assay [2] were -1.38% and 15%, respectively.

On to `CN1CC(c2ccccc2)CC2(CCN(CC(=O)N(C)C)CC2)C1` (configuration not stated), for which the Percent Effect in assay [1] is -3.52%; in assay [2] it was 15.8%.

In the case of `O=C([C@H]1C[C@H]2OCC[C@H]2N(CCc2ccccc2)C1)N1CCCCO1`, the Percent Effect is 0.871% in assay [1] and 6.49% in assay [2].

Turning to `CCOCCCn1c(NC(=O)c2cnn(C)c2)nc2ccccc21`, the results for the Percent Effect in assay [1] and in assay [2] were -2.49% and 22.6%, respectively.

For `Cc1cnc(CN(C)C2CCN(CC(=O)Nc3nncs3)C2)o1` (configuration not stated), the Percent Effect in assay [1] is 3.17%; in assay [2], -13.8%.

In the case of `CCc1nc(C2CCCN2C(=O)c2c[nH]c(C)n2)no1` (configuration not stated), the Percent Effect in assay [1] was -7.28%; in assay [2] it was 0.205%.

For `Cc1cnn(CC2CCCN2C(=O)c2ccc3cc[nH]c3c2)c1` (configuration not stated), the figures for the Percent Effect in assay [1] and in assay [2] were -4.26% and 1.09%, respectively.
